Data from PubChem BioAssay AID1159580 (chemical genetic matrix, 2015).
The whole screen tested about 5,500 compounds, of which about 2,000 (36%) were called active. About 18% were inconclusive and are not listed. Rule as the data show it: active = normalized growth mostly below about 0.91 (no sharp cut-off); inconclusive = no clear call, values can overlap the other calls; inactive = mostly above about 0.92. The list shows a part of the results.

Assay: chemical genetic growth profiling, strain panel (AID 1159580);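 also: tested at 20 µM; growth read once vehicle control cultures reached saturation at 30 °C; 1 = growth at the plate median or of vehicle wells; lower values mean less growth of the strain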
Conditions: growth OD

Measured: normalized growth

COc1c(C)c2c(c(O)c1C/C=C(\C)CCC(=O)O)C(=O)OC2
inactive: S. cerevisiae deletion strains, locus YKL190W, strain CNB1, hits give low values 0.921 | S. cerevisiae deletion strains, locus YLR371W, strain rom2, hits give low values 0.955 | S. cerevisiae deletion strains, locus YLR384C, strain iki3, hits give low values 0.983 | S. cerevisiae deletion strains, locus YML016C, strain PPZ1, hits give low values 0.992 | S. cerevisiae deletion strains, locus YMR307W, strain GAS1, hits give low values 0.8 | S. cerevisiae deletion strains, locus YNL128W, strain TEP1, hits give low values 0.868 | S. cerevisiae deletion strains, locus YOL006C, strain TOP1, hits give low values 0.934 | S. cerevisiae deletion strains, locus YOL012C, strain htz1 0.529 | S. cerevisiae deletion strains, locus YOR061W, strain CKA2, hits give low values 0.945 | S. cerevisiae deletion strains, locus YOR136W, strain idh2, hits give low values 0.922 | S. cerevisiae deletion strains, locus YPL241C, strain CIN2, hits give low values 0.967
active: S. cerevisiae deletion strains, locus YKL009W, strain mrt4, hits give low values 0.561 | S. cerevisiae deletion strains, locus YKL068W, hits give low values 0.72 | S. cerevisiae deletion strains, locus YKL085W, strain MDH1 (second series), hits give low values 0.279 | S. cerevisiae deletion strains, locus YKL085W, strain MDH1, hits give low values 0.279 | S. cerevisiae deletion strains, locus YKL160W, strain elf1, hits give low values 0.596 | S. cerevisiae deletion strains, locus YKR001C, strain vps1, hits give low values 0.493 | S. cerevisiae deletion strains, locus YKR026C, strain gcn3, hits give low values 0.648 | S. cerevisiae deletion strains, locus YKR091W, strain srl3, hits give low values 0.763 | S. cerevisiae deletion strains, locus YLL001W, strain dnm1, hits give low values 0.398 | S. cerevisiae deletion strains, locus YLL026W, hits give low values 0.533 | S. cerevisiae deletion strains, locus YLL041C, strain sdh2, hits give low values 0.822 | S. cerevisiae deletion strains, locus YLR027C, strain aat2, hits give low values 0.514 | S. cerevisiae deletion strains, locus YLR039C, strain RIC1, hits give low values 0.504 | S. cerevisiae deletion strains, locus YLR058C, strain SHM2, hits give low values 0.844 | S. cerevisiae deletion strains, locus YLR102C, strain apc9, hits give low values 0.813 | S. cerevisiae deletion strains, locus YLR113W, strain HOG1, hits give low values 0.189 | S. cerevisiae deletion strains, locus YLR221C, strain rsa3, hits give low values 0.376 | S. cerevisiae deletion strains, locus YLR258W, strain gsy2, hits give low values 0.532 | S. cerevisiae deletion strains, locus YLR262C, strain YPT6 (second series), hits give low values 0.415 | S. cerevisiae deletion strains, locus YLR262C, strain YPT6, hits give low values 0.467 | S. cerevisiae deletion strains, locus YLR268W, strain sec22, hits give low values 0.612 | S. cerevisiae deletion strains, locus YLR320W, strain mms22, hits give low values 0.443 | S. cerevisiae deletion strains, locus YLR330W, strain CHS5, hits give low values 0.878 | S. cerevisiae deletion strains, locus YLR342W, strain FKS1 (second series), hits give low values 0.669 | S. cerevisiae deletion strains, locus YLR342W, strain FKS1, hits give low values 0.442 | S. cerevisiae deletion strains, locus YLR357W, strain rsc2, hits give low values 0.779 | S. cerevisiae deletion strains, locus YLR370C, strain arc18, hits give low values 0.435 | S. cerevisiae deletion strains, locus YLR418C, strain cdc73, hits give low values 0.816 | S. cerevisiae deletion strains, locus YML032C, strain rad52, hits give low values 0.626 | S. cerevisiae deletion strains, locus YML120C, strain ndi1, hits give low values 0.406 | S. cerevisiae deletion strains, locus YML124C, strain tub3, hits give low values 0.737 | S. cerevisiae deletion strains, locus YMR058W, strain fet3, hits give low values 0.587 | S. cerevisiae deletion strains, locus YMR078C, strain ctf18, hits give low values 0.843 | S. cerevisiae deletion strains, locus YMR125W, strain sto1, hits give low values 0.635 | S. cerevisiae deletion strains, locus YMR129W, hits give low values 0.571 | S. cerevisiae deletion strains, locus YMR205C, strain PFK2, hits give low values 0.497 | S. cerevisiae deletion strains, locus YMR223W, strain ubp8, hits give low values 0.732 | S. cerevisiae deletion strains, locus YMR231W, strain pep5, hits give low values 0.358 | S. cerevisiae deletion strains, locus YMR263W, strain SAP30, hits give low values 0.765 | S. cerevisiae deletion strains, locus YNL067W, strain RPL9B, hits give low values 0.782 | S. cerevisiae deletion strains, locus YNL071W, strain lat1, hits give low values 0.531 | S. cerevisiae deletion strains, locus YNL153C, strain GIM3, hits give low values 0.811 | S. cerevisiae deletion strains, locus YNL183C, strain NPR1, hits give low values 0.0633 | S. cerevisiae deletion strains, locus YNL209W, strain ssb2, hits give low values 0.653 | S. cerevisiae deletion strains, locus YNL233W, strain BNI4, hits give low values 0.777 | S. cerevisiae deletion strains, locus YNL248C, strain rpa49, hits give low values 0.417 | S. cerevisiae deletion strains, locus YNL250W, strain rad50, hits give low values 0.39 | S. cerevisiae deletion strains, locus YNL271C, strain bni1, hits give low values 0.335 | S. cerevisiae deletion strains, locus YNL298W, strain CLA4, hits give low values 0.328 | S. cerevisiae deletion strains, locus YNL307C, strain MCK1, hits give low values 0.295 | S. cerevisiae deletion strains, locus YNL322C, strain KRE1 (second series), hits give low values 0.507 | S. cerevisiae deletion strains, locus YNL322C, strain KRE1, hits give low values 0.877 | S. cerevisiae deletion strains, locus YNR049C, strain mso1, hits give low values 0.607 | S. cerevisiae deletion strains, locus YNR052C, strain pop2, hits give low values 0.75 | S. cerevisiae deletion strains, locus YOL147C, strain pex11, hits give low values 0.675 | S. cerevisiae deletion strains, locus YOR001W, strain rrp6, hits give low values 0.582 | S. cerevisiae deletion strains, locus YOR069W, strain VPS5, hits give low values 0.911 | S. cerevisiae deletion strains, locus YOR070C, strain gyp1, hits give low values 0.583 | S. cerevisiae deletion strains, locus YOR080W, strain dia2, hits give low values 0.841 | S. cerevisiae deletion strains, locus YOR083W, strain WHI5, hits give low values 0.581 | S. cerevisiae deletion strains, locus YOR106W, strain vam3, hits give low values 0.442 | S. cerevisiae deletion strains, locus YOR144C, strain elg1, hits give low values 0.681 | S. cerevisiae deletion strains, locus YOR184W, strain ser1, hits give low values 0.345 | S. cerevisiae deletion strains, locus YOR231W, strain MKK1, hits give low values 0.171 | S. cerevisiae deletion strains, locus YOR265W, strain rbl2, hits give low values 0.691 | S. cerevisiae deletion strains, locus YOR270C, strain vph1, hits give low values 0.298 | S. cerevisiae deletion strains, locus YOR290C, strain snf2, hits give low values 0.359 | S. cerevisiae deletion strains, locus YOR316C, strain cot1, hits give low values 0.82 | S. cerevisiae deletion strains, locus YPL051W, strain arl3, hits give low values 0.552 | S. cerevisiae deletion strains, locus YPL055C, strain LGE1, hits give low values 0.589 | S. cerevisiae deletion strains, locus YPL078C, strain atp4, hits give low values 0.485 | S. cerevisiae deletion strains, locus YPL106C, strain sse1, hits give low values 0.661 | S. cerevisiae deletion strains, locus YPL240C, strain hsp82, hits give low values 0.568 | S. cerevisiae deletion strains, locus YPL256C, strain CLN2, hits give low values 0.18 | S. cerevisiae deletion strains, locus YPR119W, strain clb2, hits give low values 0.815 | S. cerevisiae deletion strains, locus YPR141C, strain kar3, hits give low values 0.575 | S. cerevisiae deletion strains, locus YPR163C, strain tif3, hits give low values 0.547 | S. cerevisiae deletion strains, locus YPR167C, strain met16, hits give low values 0.739 | S. cerevisiae deletion strains, strain wtn01, hits give low values 0.684 | S. cerevisiae strains, strain wild type, hits give low values 0.819
